# Data as given in PMC7862700, “An all-to-all approach to the identification of sequence-specific readers for epigenetic DNA modifications on cytosine”.
# Legend:
# Test in all cases: DAPPL (digital affinity profiling via proximity ligation, sequencing); 10 mM Tris-HCl pH 7.5, 50 mM NaCl, 1 mM DTT, 4% glycerol, room temperature, 30 min; GST-TFs on glutathione beads, 16-mer random dsDNA library, 0.1% formaldehyde crosslink after washing; high values mean tight binding
# FLI1 = target: T1, FLI1 (Homo sapiens, UniProt Q01543 1-452); conditions: protein: recombinant; tags: N-terminal GST; dsDNA, one strand shown
# T1 sequence: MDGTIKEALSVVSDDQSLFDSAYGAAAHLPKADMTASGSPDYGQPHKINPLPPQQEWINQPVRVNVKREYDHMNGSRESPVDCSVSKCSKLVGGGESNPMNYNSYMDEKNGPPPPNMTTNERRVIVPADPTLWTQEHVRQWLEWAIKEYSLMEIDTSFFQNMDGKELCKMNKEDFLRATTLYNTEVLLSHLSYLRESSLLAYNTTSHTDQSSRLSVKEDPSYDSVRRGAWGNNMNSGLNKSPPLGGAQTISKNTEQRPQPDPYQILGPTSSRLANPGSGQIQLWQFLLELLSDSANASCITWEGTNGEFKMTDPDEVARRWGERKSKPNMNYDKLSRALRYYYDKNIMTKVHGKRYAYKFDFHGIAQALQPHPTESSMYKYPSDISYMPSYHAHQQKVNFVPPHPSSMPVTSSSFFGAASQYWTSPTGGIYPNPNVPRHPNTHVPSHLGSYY
# Summary of the method: (§1)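 Human transcription factors fused to GST were expressed in yeast, captured on glutathione beads, given DNA barcodes and pooled with a GST-only negative control. Pools were incubated with 200 nmole of a 16-mer random double-stranded DNA library in Tris/NaCl/DTT/glycerol buffer at room temperature for 30 min. They were then washed, crosslinked with 0.1% formaldehyde, proximity-ligated (BsaI/T4 ligase, 1 h, 37 °C), PCR-amplified and sequenced on an Illumina NextSeq500. Binding signal is each 6-mer's read frequency for a factor divided by its frequency for the GST control.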
# ELK1 = target: T2, ELK1 (Homo sapiens, UniProt P19419 1-428); conditions: protein: recombinant; tags: N-terminal GST; dsDNA, one strand shown
# T2 sequence: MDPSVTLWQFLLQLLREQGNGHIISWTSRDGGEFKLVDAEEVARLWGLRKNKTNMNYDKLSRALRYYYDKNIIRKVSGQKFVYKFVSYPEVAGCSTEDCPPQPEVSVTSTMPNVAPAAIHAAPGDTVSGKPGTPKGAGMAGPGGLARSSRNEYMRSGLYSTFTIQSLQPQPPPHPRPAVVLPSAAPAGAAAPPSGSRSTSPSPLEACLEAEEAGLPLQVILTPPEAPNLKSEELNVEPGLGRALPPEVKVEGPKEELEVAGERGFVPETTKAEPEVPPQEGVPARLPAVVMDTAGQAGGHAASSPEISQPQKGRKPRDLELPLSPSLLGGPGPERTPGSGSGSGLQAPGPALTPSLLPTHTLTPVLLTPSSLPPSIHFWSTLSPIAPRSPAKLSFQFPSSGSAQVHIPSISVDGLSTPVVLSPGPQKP
# Summary of the method: as §1
# GABPA = target: T3, GABPA (Homo sapiens, UniProt Q06546 1-454); conditions: protein: recombinant; tags: N-terminal GST; dsDNA, one strand shown
# T3 sequence: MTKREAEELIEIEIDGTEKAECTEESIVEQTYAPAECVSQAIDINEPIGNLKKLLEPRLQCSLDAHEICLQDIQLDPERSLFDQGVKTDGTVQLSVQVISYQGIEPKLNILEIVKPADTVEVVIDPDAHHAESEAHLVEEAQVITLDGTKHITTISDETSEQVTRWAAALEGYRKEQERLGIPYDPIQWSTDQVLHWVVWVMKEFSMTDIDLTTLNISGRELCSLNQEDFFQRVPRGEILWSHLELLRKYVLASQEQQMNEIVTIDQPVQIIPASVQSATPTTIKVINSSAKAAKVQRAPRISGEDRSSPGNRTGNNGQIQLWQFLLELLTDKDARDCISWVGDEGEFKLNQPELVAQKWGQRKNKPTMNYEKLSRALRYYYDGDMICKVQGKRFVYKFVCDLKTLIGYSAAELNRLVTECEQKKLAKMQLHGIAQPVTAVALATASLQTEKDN
# Summary of the method: as §1
# ERG = target: T4, ERG (Homo sapiens, UniProt P11308 1-479); conditions: protein: recombinant; tags: N-terminal GST; dsDNA, one strand shown
# T4 sequence: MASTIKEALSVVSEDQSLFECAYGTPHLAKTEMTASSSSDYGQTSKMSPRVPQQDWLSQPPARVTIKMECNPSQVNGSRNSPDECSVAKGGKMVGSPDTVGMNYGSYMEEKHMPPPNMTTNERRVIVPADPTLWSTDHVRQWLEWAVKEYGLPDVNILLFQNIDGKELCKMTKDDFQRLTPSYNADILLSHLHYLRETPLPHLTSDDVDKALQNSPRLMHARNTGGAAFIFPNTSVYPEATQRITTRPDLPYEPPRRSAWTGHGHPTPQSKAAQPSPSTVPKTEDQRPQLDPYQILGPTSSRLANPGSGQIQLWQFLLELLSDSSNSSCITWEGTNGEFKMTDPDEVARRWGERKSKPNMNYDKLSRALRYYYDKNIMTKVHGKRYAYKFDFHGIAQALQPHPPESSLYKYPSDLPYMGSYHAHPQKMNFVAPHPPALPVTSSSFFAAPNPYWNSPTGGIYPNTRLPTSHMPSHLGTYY
# Summary of the method: as §1
# ELF1 = ELF1 (Homo sapiens, UniProt P32519 1-619); conditions: protein: recombinant; tags: N-terminal GST; dsDNA, one strand shown
# Chain of ELF1 (P32519 whole entry): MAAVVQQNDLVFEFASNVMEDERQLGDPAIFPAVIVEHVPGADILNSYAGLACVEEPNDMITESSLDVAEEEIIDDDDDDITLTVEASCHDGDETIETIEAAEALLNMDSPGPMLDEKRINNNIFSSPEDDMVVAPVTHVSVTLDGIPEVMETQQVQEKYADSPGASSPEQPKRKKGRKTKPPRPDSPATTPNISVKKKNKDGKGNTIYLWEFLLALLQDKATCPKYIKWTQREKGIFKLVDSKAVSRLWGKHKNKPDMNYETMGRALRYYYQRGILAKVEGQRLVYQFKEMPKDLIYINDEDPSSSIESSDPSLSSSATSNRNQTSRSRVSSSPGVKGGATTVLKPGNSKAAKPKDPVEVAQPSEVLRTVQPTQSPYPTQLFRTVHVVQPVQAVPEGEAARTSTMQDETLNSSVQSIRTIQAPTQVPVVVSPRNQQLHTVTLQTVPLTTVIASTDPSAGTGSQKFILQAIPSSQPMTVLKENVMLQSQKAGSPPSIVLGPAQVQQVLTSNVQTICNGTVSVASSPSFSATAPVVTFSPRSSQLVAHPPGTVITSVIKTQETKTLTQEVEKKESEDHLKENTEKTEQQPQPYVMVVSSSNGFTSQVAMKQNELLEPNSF
# Summary of the method: as §1
# EHF = target: T5, EHF (Homo sapiens, UniProt Q9NZC4 1-300); conditions: protein: recombinant; tags: N-terminal GST; dsDNA, one strand shown
# T5 sequence: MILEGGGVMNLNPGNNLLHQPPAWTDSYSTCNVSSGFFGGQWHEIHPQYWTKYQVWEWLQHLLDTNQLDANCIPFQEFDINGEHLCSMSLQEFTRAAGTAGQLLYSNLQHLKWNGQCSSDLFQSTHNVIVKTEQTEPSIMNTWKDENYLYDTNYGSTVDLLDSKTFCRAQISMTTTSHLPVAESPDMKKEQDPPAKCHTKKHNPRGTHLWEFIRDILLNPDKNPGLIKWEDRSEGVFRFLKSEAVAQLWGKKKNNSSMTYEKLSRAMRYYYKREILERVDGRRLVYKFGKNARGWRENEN
# Summary of the method: as §1
# SPI1 = SPI1 (Homo sapiens, UniProt P17947 1-270); conditions: protein: recombinant; tags: N-terminal GST; dsDNA, one strand shown
# Summary of the method: as §1
# SPIB = SPIB (Homo sapiens, UniProt Q01892 1-262); conditions: protein: recombinant; tags: N-terminal GST; dsDNA, one strand shown
# Chain of SPIB (Q01892 whole entry): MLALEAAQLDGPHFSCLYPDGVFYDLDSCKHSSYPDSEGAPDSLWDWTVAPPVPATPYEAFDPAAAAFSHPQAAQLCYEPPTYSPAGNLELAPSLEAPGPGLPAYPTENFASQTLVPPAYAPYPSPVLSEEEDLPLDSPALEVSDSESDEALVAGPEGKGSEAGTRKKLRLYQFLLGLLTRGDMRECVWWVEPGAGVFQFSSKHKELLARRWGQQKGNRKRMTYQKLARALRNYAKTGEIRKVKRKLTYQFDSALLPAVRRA
# Summary of the method: as §1
# ELK3 = target: T6, ELK3 (Homo sapiens, UniProt P41970 1-407); conditions: protein: recombinant; tags: N-terminal GST; dsDNA, one strand shown
# T6 sequence: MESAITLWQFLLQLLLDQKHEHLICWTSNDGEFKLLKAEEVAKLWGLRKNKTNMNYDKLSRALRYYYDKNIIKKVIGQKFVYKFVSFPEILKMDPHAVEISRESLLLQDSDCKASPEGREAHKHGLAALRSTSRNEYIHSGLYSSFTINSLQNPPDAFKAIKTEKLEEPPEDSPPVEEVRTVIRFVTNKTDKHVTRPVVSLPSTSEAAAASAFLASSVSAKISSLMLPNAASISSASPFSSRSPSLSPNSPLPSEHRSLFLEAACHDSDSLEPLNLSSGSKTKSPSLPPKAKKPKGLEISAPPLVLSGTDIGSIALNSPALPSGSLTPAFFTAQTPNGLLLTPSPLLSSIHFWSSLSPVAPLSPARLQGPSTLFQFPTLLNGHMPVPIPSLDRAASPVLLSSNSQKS
# Summary of the method: as §1
# FEV = target: T7, FEV (Homo sapiens, UniProt Q99581 1-238); conditions: protein: recombinant; tags: N-terminal GST; dsDNA, one strand shown
# T7 sequence: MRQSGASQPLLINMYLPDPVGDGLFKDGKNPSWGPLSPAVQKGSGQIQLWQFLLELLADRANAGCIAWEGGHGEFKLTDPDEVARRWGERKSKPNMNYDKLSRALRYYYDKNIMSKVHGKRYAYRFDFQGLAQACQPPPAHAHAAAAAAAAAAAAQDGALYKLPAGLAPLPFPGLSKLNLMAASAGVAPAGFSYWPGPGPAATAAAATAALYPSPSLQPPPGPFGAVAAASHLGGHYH
# Summary of the method: as §1
# ETV5 = ETV5 (Homo sapiens, UniProt P41161 1-510); conditions: protein: recombinant; tags: N-terminal GST; dsDNA, one strand shown
# Chain of ETV5 (P41161 whole entry): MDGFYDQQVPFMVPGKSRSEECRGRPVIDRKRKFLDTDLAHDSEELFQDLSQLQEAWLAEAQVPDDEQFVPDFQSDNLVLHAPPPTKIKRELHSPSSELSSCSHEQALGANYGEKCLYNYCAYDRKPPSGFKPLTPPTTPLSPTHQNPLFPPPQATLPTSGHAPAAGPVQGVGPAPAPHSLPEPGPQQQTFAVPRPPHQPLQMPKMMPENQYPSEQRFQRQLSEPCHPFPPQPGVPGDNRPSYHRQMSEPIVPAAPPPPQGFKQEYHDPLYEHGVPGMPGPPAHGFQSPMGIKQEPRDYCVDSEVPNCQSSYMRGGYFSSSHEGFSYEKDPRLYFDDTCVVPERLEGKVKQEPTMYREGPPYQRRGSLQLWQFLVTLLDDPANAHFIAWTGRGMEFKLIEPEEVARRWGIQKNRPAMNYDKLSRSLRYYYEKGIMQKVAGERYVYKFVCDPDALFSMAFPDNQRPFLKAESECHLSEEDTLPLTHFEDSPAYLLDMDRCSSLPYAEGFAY
# Summary of the method: as §1
# HSF1 = HSF1 (Homo sapiens, UniProt Q00613 1-529); conditions: protein: recombinant; tags: N-terminal GST; chain copies: 3; dsDNA, one strand shown
# Chain of HSF1 (Q00613 whole entry): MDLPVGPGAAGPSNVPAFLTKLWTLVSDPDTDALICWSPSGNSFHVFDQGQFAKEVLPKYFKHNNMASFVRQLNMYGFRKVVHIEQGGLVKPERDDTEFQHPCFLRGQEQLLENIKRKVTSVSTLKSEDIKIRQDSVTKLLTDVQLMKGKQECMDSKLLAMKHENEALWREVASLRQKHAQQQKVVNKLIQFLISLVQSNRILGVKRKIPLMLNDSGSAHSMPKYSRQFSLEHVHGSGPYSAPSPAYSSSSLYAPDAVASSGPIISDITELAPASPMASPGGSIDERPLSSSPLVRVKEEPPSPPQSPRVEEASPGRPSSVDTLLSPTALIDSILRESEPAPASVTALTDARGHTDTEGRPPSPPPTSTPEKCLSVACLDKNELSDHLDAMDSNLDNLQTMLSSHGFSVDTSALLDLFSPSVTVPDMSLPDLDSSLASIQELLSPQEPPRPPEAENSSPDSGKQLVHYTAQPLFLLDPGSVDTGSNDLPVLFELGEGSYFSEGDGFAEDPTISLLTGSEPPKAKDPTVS
# Summary of the method: as §1
# SPIC = target: T8, SPIC (Homo sapiens, UniProt Q8N5J4 1-248); conditions: protein: recombinant; tags: N-terminal GST; dsDNA, one strand shown
# T8 sequence: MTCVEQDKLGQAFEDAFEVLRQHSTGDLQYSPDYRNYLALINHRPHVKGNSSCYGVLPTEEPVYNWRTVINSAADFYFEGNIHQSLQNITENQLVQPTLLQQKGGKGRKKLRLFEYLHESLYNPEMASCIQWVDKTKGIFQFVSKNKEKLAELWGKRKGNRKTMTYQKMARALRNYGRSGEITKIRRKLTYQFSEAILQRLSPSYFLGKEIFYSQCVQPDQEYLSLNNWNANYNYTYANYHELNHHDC
# Summary of the method: as §1
# ELF4 = ELF4 (Homo sapiens, UniProt Q99607 1-663); conditions: protein: recombinant; tags: N-terminal GST; dsDNA, one strand shown
# Chain of ELF4 (Q99607 whole entry): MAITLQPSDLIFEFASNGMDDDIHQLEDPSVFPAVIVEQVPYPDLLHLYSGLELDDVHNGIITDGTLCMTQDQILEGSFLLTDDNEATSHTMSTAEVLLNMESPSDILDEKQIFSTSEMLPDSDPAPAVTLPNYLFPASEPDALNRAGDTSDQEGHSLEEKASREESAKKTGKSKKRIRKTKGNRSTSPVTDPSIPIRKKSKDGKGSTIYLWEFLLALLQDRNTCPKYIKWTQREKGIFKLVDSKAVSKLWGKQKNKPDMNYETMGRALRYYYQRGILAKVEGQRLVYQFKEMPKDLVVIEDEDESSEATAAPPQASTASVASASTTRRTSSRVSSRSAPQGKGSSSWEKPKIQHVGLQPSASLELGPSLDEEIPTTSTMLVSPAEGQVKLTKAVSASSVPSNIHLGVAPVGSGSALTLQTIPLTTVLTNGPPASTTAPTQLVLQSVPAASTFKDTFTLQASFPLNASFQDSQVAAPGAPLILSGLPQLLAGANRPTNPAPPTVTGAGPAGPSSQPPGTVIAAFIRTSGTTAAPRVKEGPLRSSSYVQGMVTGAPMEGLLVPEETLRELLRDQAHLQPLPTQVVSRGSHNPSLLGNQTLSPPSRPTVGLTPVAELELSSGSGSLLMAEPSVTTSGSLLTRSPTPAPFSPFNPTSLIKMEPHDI
# Summary of the method: as §1
# ELK4 = target: T9, ELK4 (Homo sapiens, UniProt P28324-2 1-405); conditions: protein: recombinant; tags: N-terminal GST; dsDNA, one strand shown
# T9 sequence: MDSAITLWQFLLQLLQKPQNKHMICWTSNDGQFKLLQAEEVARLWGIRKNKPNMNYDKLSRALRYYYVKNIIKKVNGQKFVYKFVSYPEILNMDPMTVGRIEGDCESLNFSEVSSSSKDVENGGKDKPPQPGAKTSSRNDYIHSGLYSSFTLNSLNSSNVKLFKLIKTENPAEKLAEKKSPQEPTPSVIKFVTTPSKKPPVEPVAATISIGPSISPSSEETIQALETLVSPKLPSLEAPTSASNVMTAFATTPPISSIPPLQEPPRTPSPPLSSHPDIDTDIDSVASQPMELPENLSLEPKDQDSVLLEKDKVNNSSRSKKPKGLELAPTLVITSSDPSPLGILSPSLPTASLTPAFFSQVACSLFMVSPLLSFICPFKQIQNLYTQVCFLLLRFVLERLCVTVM
# Summary of the method: as §1
# ETV2 = target: T10, ETV2 (Homo sapiens, UniProt O00321 1-342); conditions: protein: recombinant; tags: N-terminal GST; dsDNA, one strand shown
# T10 sequence: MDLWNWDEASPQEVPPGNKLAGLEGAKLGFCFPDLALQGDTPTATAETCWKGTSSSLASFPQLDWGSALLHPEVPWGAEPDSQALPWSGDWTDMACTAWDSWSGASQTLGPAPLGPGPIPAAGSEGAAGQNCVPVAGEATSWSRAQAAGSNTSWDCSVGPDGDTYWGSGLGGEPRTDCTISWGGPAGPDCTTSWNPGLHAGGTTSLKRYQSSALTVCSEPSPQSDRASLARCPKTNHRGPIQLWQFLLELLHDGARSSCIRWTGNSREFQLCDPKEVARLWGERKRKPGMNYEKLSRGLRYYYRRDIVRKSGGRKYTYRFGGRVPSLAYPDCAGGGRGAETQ
# Summary of the method: as §1
# ELF3 = target: T11, ELF3 (Homo sapiens, UniProt P78545 1-371); conditions: protein: recombinant; tags: N-terminal GST; dsDNA, one strand shown
# T11 sequence: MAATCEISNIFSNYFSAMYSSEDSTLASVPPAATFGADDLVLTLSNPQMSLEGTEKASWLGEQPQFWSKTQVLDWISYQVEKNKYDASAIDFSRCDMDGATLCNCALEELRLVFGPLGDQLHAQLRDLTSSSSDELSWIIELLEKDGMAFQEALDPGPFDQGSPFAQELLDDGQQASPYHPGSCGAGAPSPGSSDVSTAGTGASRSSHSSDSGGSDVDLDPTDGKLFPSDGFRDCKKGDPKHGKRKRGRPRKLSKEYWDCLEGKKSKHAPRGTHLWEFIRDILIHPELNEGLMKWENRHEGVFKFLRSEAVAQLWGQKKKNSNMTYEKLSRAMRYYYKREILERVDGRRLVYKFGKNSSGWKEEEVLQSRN
# Summary of the method: as §1
# CRX = CRX (Homo sapiens, UniProt O43186 1-299); conditions: protein: recombinant; tags: N-terminal GST; dsDNA, one strand shown
# Chain of CRX (O43186 whole entry): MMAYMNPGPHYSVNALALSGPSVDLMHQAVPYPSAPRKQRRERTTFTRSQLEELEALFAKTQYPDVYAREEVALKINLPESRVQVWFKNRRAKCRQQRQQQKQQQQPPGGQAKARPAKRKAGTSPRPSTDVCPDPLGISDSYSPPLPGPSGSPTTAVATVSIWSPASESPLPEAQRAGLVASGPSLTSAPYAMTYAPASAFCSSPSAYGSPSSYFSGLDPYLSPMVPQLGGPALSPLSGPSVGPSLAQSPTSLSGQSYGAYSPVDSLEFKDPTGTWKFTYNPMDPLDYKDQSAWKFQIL
# Summary of the method: as §1
# ETV1 = ETV1 (Homo sapiens, UniProt P50549 1-477); conditions: protein: recombinant; tags: N-terminal GST; dsDNA, one strand shown
# Chain of ETV1 (P50549 whole entry): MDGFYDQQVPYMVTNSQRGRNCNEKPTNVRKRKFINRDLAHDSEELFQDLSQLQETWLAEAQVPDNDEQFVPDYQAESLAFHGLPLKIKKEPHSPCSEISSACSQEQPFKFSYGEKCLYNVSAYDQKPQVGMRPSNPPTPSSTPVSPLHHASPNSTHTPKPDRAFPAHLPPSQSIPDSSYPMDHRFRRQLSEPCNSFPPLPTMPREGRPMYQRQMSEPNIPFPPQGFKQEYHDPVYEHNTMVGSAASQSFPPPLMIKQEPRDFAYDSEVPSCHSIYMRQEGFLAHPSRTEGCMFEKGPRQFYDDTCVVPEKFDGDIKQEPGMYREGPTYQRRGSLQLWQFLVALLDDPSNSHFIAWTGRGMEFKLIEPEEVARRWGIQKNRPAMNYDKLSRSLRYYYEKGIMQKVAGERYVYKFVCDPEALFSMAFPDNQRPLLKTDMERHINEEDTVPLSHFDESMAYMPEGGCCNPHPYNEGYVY
# Summary of the method: as §1
sequence,measurement,setting,value
ACTAAT,binding signal,FLI1,"1.33 fold enrichment (6-mer frequency, TF over GST control)"
same,binding signal,ELK1,"1.27 fold enrichment (6-mer frequency, TF over GST control)"
same,binding signal,GABPA,"1.23 fold enrichment (6-mer frequency, TF over GST control)"
same,binding signal,ERG,"1.2 fold enrichment (6-mer frequency, TF over GST control)"
same,binding signal,ELF1,"1.33 fold enrichment (6-mer frequency, TF over GST control)"
same,binding signal,EHF,"1.37 fold enrichment (6-mer frequency, TF over GST control)"
same,binding signal,SPI1,"1.28 fold enrichment (6-mer frequency, TF over GST control)"
same,binding signal,SPIB,"1.39 fold enrichment (6-mer frequency, TF over GST control)"
same,binding signal,ELK3,"1.37 fold enrichment (6-mer frequency, TF over GST control)"
same,binding signal,FEV,"1.19 fold enrichment (6-mer frequency, TF over GST control)"
same,binding signal,ETV5,"1.3 fold enrichment (6-mer frequency, TF over GST control)"
same,binding signal,HSF1,"1.81 fold enrichment (6-mer frequency, TF over GST control)"
same,binding signal,SPIC,"1.46 fold enrichment (6-mer frequency, TF over GST control)"
same,binding signal,ELF4,"1.36 fold enrichment (6-mer frequency, TF over GST control)"
same,binding signal,ELK4,"1.24 fold enrichment (6-mer frequency, TF over GST control)"
same,binding signal,ETV2,"1.38 fold enrichment (6-mer frequency, TF over GST control)"
same,binding signal,ELF3,"1.33 fold enrichment (6-mer frequency, TF over GST control)"
same,binding signal,CRX,"2.71 fold enrichment (6-mer frequency, TF over GST control)"
same,binding signal,ETV1,"1.3 fold enrichment (6-mer frequency, TF over GST control)"
